Source: PubChem BioAssay (National Center for Advancing Translational Sciences (NCATS))
Most compounds without a hit are left out; they make up all but 19% or so of the library.
DT40 TDP1 no CPT – qHTS for Inhibitors of human tyrosyl-DNA phosphodiesterase 1 (TDP1): qHTS in cells in absence of CPT; DT40 Tdp1-/- hTDP1 cells, no CPT, ATP luminescence, 48 h; Potency, µM (top dose mostly 46.2 µM), for the others: at the top dose activity change, negative = growth inhibition, hits mostly inhibitors; hit rate 15% among 420,000; further: potency means the concentration at half of the fitted maximal effect; nearly all actives have a fitted effect of over 55% in size
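Growth of hTDP1-complemented DT40 Tdp1-knockout cells is measured by ATP luminescence after at least 48 hr compound exposure at 37 °C, with DMSO substituting for the 20 nM CPT used in the parallel screen.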
uPA surface inh – qHTS for Inhibitors of Cell Surface uPA Generation; hit rate 0.31% among 330,000; Potency, µM (top dose mostly 38.3 µM), for inactives: at the top dose activity change, negative = inhibition, most hits filed as inhibitors; cell surface uPA generation assay, qHTS; active means well fitted inhibition curve with a large enough effect; inconclusive means small, poorly fitted or top-dose-only effect; inactive means no such curve, though single readings can be large or run the other way; tested in mouse RAW 264.7 cells; further: potency means the concentration at half of the fitted maximal effect; nearly all actives have a fitted effect of over 55% in size
HT1080 IDH1KD tx – qHTS for induction of synthetic lethality in tumor cells producing 2HG: qHTS for the HT-1080-IDH1KD cell line | HT-1080 IDH1 knockdown viability, ATP luminescence, 48 h | Potency, µM (highest dose often 46.1 µM), for the others: at the highest dose activity, negative = toxicity, actives largely listed as cytotoxic | hit rate 2% among 360,000 | AID 686971, 2013;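 further: potency means the concentration at half of the fitted maximal effect; 0% = DMSO wells and -100% = cell-free medium wells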
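IDH1KD HT-1080 cells, 750/well, RPMI + 5% FBS; compound pinned after 2 h settling; 48 h, 37 °C; CellTiter-Glo luminescence; % activity normalised to DMSO and no-cell wells; curves fitted, classed by r2 and efficacy.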
DT40 TDP1 CPT – qHTS for Inhibitors of human tyrosyl-DNA phosphodiesterase 1 (TDP1): qHTS in cells in presence of CPT; chicken DT40 Tdp1-/-;hTDP1 cells + 20 nM CPT, ATP luminescence, 48 h; Potency, µM (doses to about 46.2 µM), for the others: at the highest dose activity change, negative = growth inhibition, actives largely listed as inhibitors; hit rate 12% among 420,000; AID 686979, 2013; further: potency means the concentration at half of the fitted maximal effect; nearly all actives have a fitted effect of over 55% in size
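Cell growth measured by CellTiter-Glo luminescence after a minimum 48 h, 37 C compound exposure with 20 nM CPT in Tdp1-knockout DT40 cells stably expressing hTDP1, seeded 400/well; qHTS titration format.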
HT1080NT lethal – qHTS for induction of synthetic lethality in tumor cells producing 2HG: qHTS for the HT-1080-NT fibrosarcoma cell line | Potency, µM (top dose mostly 46.1 µM), for the others: at the top dose activity, negative = less viability, actives largely listed as cytotoxic | hit rate 1.6% among 360,000 | HT-1080-NT fibrosarcoma viability, CellTiter-Glo ATP luminescence, 48 h | AID 686970, 2013;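 further: NT is the 2HG producing partner of a matched IDH1 knockdown line; potency means the concentration at half of the fitted maximal effect; 0% = DMSO-treated cells and -100% = media-only wells without cells; nearly all actives have a fitted effect of over 55% in size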
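Luminescent CellTiter-Glo readout after 48 hours of compound exposure at 37 degrees C defined viability of HT-1080-NT cells. Activity was normalized to DMSO wells and cell-free media wells; concentration-response curves were fitted and assigned curve classes.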
IL1B secr inh – qHTS for Inhibitors of Inflammasome Signaling: IL-1-beta AlphaLISA Primary Screen | hit rate 4.7% among 360,000 | AID 743279, 2014 | activity change, % at 57.5 µM | THP-1 LPS/ATP IL-1B secretion, AlphaLISA, 16 h; stronger effect = lower value; in the data active means activity change below about -50%; inconclusive means mostly about -30% to -49%
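THP-1 cells pretreated 1 hr with compounds (up to 57.5 uM final), then stimulated with LPS (250 ng/mL final) plus ATP (1.25 mM final); secreted IL-1B measured by AlphaLISA after 16 hr, decreased signal indicating inhibition.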
Starred values were filed as active, the others as inactive; ? = inconclusive; . = not tested or not shown; [ ] = another dose, or the depositor's remark. Unless noted, the call rests on the fitted dose curve; in most records, active means well fitted curve in the direction sought with a large enough effect; inconclusive means small, poorly fitted or top-dose-only effect, or another doubt; inactive means no such curve, though single readings can be large; an effect the other way counts as inactive or inconclusive. Unless noted, on the % scale 0 is the no-effect control and ±100 the full control effect.

SMILES	DT40 TDP1 no CPT	uPA surface inh	HT1080 IDH1KD tx	DT40 TDP1 CPT	HT1080NT lethal	IL1B secr inh
CCN(CC)C(=O)c1sc2c(c1C)c(=O)n(-c1ccccc1)c(=O)n2CC(=O)N(CC)c1cccc(C)c1	-19%	.	.	?	.	.
CCCCN(CC)CCCNC(=O)c1cc2c(=O)n(CC)c3ccccc3c2s1	?	1%	29µM*	?	18µM*	-77*
CCOc1cccc(-c2c(C(=O)N/N=C(\C)c3ccncc3)nnn2-c2nonc2N)c1	7%	0%	-3%	0%	-2%	32
Cc1ccc(Cn2c(=N)c(C(=O)NCC3CCCO3)cc3c(=O)n4cccc(C)c4nc32)cc1 (stereo not drawn)	9.2µM*	-10%	1%	7.3µM*	0%	-55*
CCCN1CNc2c(c(=O)[nH]c(=S)n2CCc2c(Cl)cccc2Cl)C1	13µM*	.	-10%	16µM*	-4%	.
CCOc1cc(NC(=O)c2ccco2)c(OCC)cc1NC(=O)CCc1ccccc1OC	7.3µM*	10%	-3%	9.2µM*	-5%	-3
O=[N+]([O-])c1ccc2c(c1)c(-c1ccccc1)nc1nncn12	7.3µM*	8%	-16%	3%	0%	6
Cn1c(=O)c2c(nc(CN3CCN(c4ccccc4F)CC3)n2CCCc2ccccc2)n(C)c1=O	21µM*	2%	6%	16µM*	7%	-3
Cc1ccnc(NC(=O)c2ccc(Cl)c(NC(=O)c3ccccc3C)c2)c1	?	-2%	-8%	?	-12%	12
CN(C)C(=O)c1ccc(-c2nc(Nc3ccccc3)c3ccccc3n2)cc1	16µM*	.	.	?	.	.
Cc1ccc(NC(=O)CNc2ccccc2N2CCCC2=O)cc1S(=O)(=O)N1CCCCC1	15µM*	-2%	3%	16µM*	10%	-5
COC(=O)C1=C(C)NC(C)=C(C(=O)OCCCN2CCC(c3ccccc3)(c3ccccc3)CC2)[C@H]1c1cccc([N+](=O)[O-])c1	12µM*	.	.	12µM*	.	.
CSc1nnc(CCNC(=O)c2ccccc2C(F)(F)F)n1-c1ccc(F)cc1	-7%	.	.	18%[9.04 µM]	.	.
CCOC(=O)c1c(NC(=O)c2ccc(S(=O)(=O)N3CCC(C)CC3)cc2)sc2c1CCN(C)C2	3.7µM*	.	.	3.7µM*	.	.
Oc1ccc(-c2nccc(-c3ccc(F)cc3)n2)cc1	?	3%	-27%	10%	-23%	-7
COC(=O)c1ccc(NC(=O)c2snnc2-c2ccccc2)cc1	?	1%	-3%	?	-3%	-14
COc1ccc2[nH]cc(CCNc3ccnc(-c4ccccc4C)n3)c2c1	?	.	.	21µM*	.	.
COc1ccccc1NC(=O)c1ccc(S(=O)(=O)N(C)c2ccccc2OC)cc1	?	16%	-10%	?	-5%	13
Brc1cccc(-c2nc3cccnc3nc2-c2cccc(Br)c2)c1	16µM*	5%	13%	?	15%	30
Cc1cc(=O)n(-c2ccc3ccccc3n2)[nH]1	21µM*	-8%	-25%	18µM*	?	14
CC1CC(=O)Nc2ccccc2N1S(=O)(=O)c1cccc(Cl)c1 (stereo not drawn)	?	4%	11%	?	26%	-5
O=C(Nc1cc(Cl)ccc1-n1cncn1)c1cc(F)c(F)c(F)c1F	-29%	-4%	-1%	0%	1%	-93*
COc1cccc(NC(=S)N2CCN(Cc3ccccc3)CC2)c1	-28%	-1%	2%	-11%	1%	-3
COc1cc(NC(=O)CN2C(=O)NC(C)(c3ccccc3)C2=O)c(C)cc1[N+](=O)[O-] (stereo not drawn)	-10%	1%	-4%	15%	-14%	18
Cc1ccnn1-c1ccc(C(=O)N2CCCN(S(=O)(=O)c3ccc(F)cc3)CC2)cc1	-31%	-9%	-4%	-12%	-1%	-1
SMILES	DT40 TDP1 no CPT	uPA surface inh	HT1080 IDH1KD tx	DT40 TDP1 CPT	HT1080NT lethal	IL1B secr inh
COc1ccc(N2CCN(c3oc(Cc4cccc5ccccc45)nc3C#N)CC2)cc1	6.5µM*	.	0%	?	5%[9.24 µM]	-29
COC(=O)Cc1c(C)c2ccc(OCC(=O)N(C)C3CCS(=O)(=O)C3)cc2oc1=O (stereo not drawn)	8%	0%	11%	-12%	-2%	-1
CC(=O)c1ccc(NC(=O)c2ccc3c(c2)nnn3C2CCCC2)cc1	-3%	.	.	0%	.	.
CCc1ccc(NC(=O)CSC2=Nc3ccccc3C3=NC(CC(=O)NC4CCCCC4)C(=O)N23)cc1 (stereo not drawn)	9.2µM*	.	.	12µM*	.	.
COc1cc(/C=C/C(=O)Nc2ccncc2)cc(OC)c1OC	?	-4%	1%	21µM*	0%	16
Cn1c(=O)[nH]c2cc(-c3noc(-c4ccc(F)cc4)n3)ccc21	5%	.	.	5%	.	.
CCN(CC)c1ccc(S(=O)(=O)N2CCOCC2)cc1NC(=O)COC(=O)C1=COCCO1	?	0%	-4%	?	-4%	-4
COc1ccccc1/C=C(/C(=O)OCC(=O)Nc1cc(C)ccc1C)c1ccccc1	21µM*	13%	-1%	26µM*	-2%	-20
COc1ccc(C#Cc2ccc3c(c2)O[C@@H](CN(C)C(=O)Nc2cccc(OC)c2)[C@H](C)CN([C@@H](C)CO)S3(=O)=O)cc1	18µM*	.	?	-24%	-29%	19
COc1ccc(N2CCN(C(=O)c3cc(NC(C)=O)c4c(c3)ncn4CCc3ccccn3)CC2)cc1	-19%	.	.	4%	.	.
O=C(/C=C/c1ccco1)NC(=S)Nc1ccccc1	26µM*	?	-18%	-28%	-21%	-20
NC(=O)CN1CCN(CCN2C(=O)c3cccc4cccc(c34)C2=O)CC1	-26%	?	-13%	-24%	0%	0
COc1ccc(-c2cc(-c3nc4ccccn4c3NCc3ccccc3)ccc2OC)cc1	?	5.6µM*	?	?	?	-56*
O=C(/C=C/c1ccc(-c2ccccc2)o1)c1ccccc1	?	-8%	-3%	?	2%	-99*
CCCC(=O)c1ccc(N2CCN(C(=O)c3cccs3)CC2)c(F)c1	?	-14%	1%	?	-4%	-15
CCOc1ccccc1CNC(=O)Cn1ccc2cc(S(=O)(=O)N3CCCC3)ccc21	23µM*	-8%	?	18µM*	-30%	?
N#Cc1c(C(F)(F)F)cc(-c2ccccc2)nc1SCC(=O)Nc1sc2c(c1C#N)CCC2	10µM*	4%	-20%	13µM*	0%	35
